Compounds with a hit are over-represented: about 2.1% of the library has one in this group of screens.
CCHFV vOTU inh: CCHFV vOTU protease inhibitors, primary screen, biochemical, Pep-AMC substrate, fluorescence | Crimean-Congo hemorrhagic fever virus L polyprotein viral ovarian tumor (vOTU) protease … | inhibition, % at 11.5 µM | 370,000 compounds, 0.55% hits; in the data active = inhibition above about 30%; note: 0% = vehicle wells with enzyme and 100% = no enzyme wells
PrP 5UTR inh: inhibition of PrP 5' UTR reporter expression; inhibition, % (test concentration not listed); 340,000 compounds, 0.35% hits; cell-based PrP 5' UTR mRNA reporter, plate reader; in the data active = inhibition above about 52%; note: 0 = median of the neutral control wells
PfHsp40 yeast: rescue of yeast from PfHsp40 toxicity, primary screen, S. cerevisiae, ATP luminescence. S. cerevisiae expressing PfHsp40, growth rescue. growth rescue, % at 12.5 µM. 340,000 compounds, 0.68% hits; in the data active = growth rescue above about 28%, passing the limit was not always enough;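 note: yeast W303a lacking pdr1 and pdr3 grown in galactose medium; growth measured after three days at 30 °C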
Sa RN4220 lethal: growth inhibition of S. aureus RN4220, primary screen, OD600; 16 h; inhibition, % (concentration not given with the values); 330,000 compounds, 0.33% hits; AID 1259311, 2017; in the data active = inhibition above about 85%;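 note: plate controls were untreated cells for no effect and reference antibiotic for full effect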
Sa ugtP lethal: growth inhibition of ugtP-null S. aureus, primary screen, RN4220 ugtP deletion, OD600 | 16 h | growth inhibition, % (concentration not given with the values) | 330,000 compounds, 0.54% hits; in the data active = growth inhibition above about 68%;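 note: plate controls were untreated wells for no effect and antibiotic for full effect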
PrPC TRFRET: inhibitors of human cell surface prion protein PrPC, primary screen, cell-based, TR-FRET | Major prion protein (Homo sapiens), P04156 | TR-FRET read-out | inhibition, % at 13.8 µM | 370,000 compounds, 0.43% hits | AID 720596, 2013; in the data active = inhibition above about 24%; note: 0% = median of the test wells and 100% = reference compound wells
* marks the source's active call; other numbers are inactive results; ? = inconclusive; . = not tested or not shown; ! = not confirmed by another sample.

SMILES | CCHFV vOTU inh | PrP 5UTR inh | PfHsp40 yeast | Sa RN4220 lethal | Sa ugtP lethal | PrPC TRFRET
Cc1cc(O)c(C=NNc2ccc(F)cc2)c(=O)o1 | . | . | . | 6 | 14 | .
Cc1cc(C(=O)OCC(=O)NC2CCCC(C)C2C)c(C)o1 (stereo unspecified) | -1 | -5 | 62* | -1 | 4 | -15
O=C(N/N=C/c1c(O)n(Cc2ccc(F)cc2)c(=O)[nH]c1=O)c1ccccc1O | 14 | -29 | 55* | -1 | 4 | -3
CC(=NNC(=O)c1cccc(Br)c1)c1cccnc1 | . | . | . | -1 | 6 | .
O=C(C=Cc1ccc(Cl)cc1)c1ccc([N+](=O)[O-])o1 | . | . | . | 79 | 99* | .
O=c1cc(-c2ccccc2Cl)oc2c([N+](=O)[O-])c(O)cc(O)c12 | 16 | 16 | 2 | 87* | 91* | -11
O=C(CSc1ccccc1)Nc1cc(S(=O)(=O)N2CCOCC2)ccc1N1CCOCC1 | 8 | -26 | 59* | 4 | 3 | -1
O=C(O)C1=CC(c2ccc3c(c2)OCO3)CC(OCCCCO)O1 (stereo unspecified) | . | . | . | 0 | -3 | .
COc1ccc(OC)c(C=c2sc3nc(-c4cccs4)nn3c2=O)c1 | . | . | . | 4 | -4 | .
C=CCCC(Cc1ccc(F)cc1)C(=O)OCC(NC(=O)C(CC=C)CC(=O)NCCO)c1ccccc1 (stereo unspecified) | . | . | . | 5 | 6 | .
O=C(Nc1cccc(C(F)(F)F)c1)c1cccnc1NCCc1ccccc1 | 0 | -29 | 389* | 1 | 4 | 12
CC(C(=O)CC(=O)OC(C)(C)C)C(O)c1ccc(C(F)(F)F)cc1 (stereo unspecified) | . | . | . | 1 | -1 | .
CC[C@@H](C)[C@@H]1CN([C@@H](CN2CCC[C@H]2CN2C(N)=NC[C@H]2CC(C)C)C(C)C)C(=N)N1CCc1ccc(Cl)c(Cl)c1 | 16 | -17 | 2 | 100* | 100* | -2
CCCc1nc2ccccc2c(C(=O)O)c1CC | 12 | -3 | 0 | 1 | 5 | -4
NC1=NCC(Cc2ccc(O)cc2)N1CCc1cccc2ccccc12 (stereo unspecified) | . | . | . | 76 | 100*! | .
N#CC1(Nc2ccc(-c3ccc(NC4(C#N)CCCC4)cc3)cc2)CCCC1 | -10 | -27 | -1 | . | . | 1
Cc1cccc(NC(=O)NC(C)C(=O)O)c1 (stereo unspecified) | . | . | . | -4 | -8 | .
O=C(Cc1cccs1)Nc1ccc(N2CCOCC2)cc1 | 9 | -24 | 35* | -2 | 0 | 3
O=C(NCCCSc1ccccc1)c1cc(Cl)ccc1O | -26 | -15 | ? | 93* | 89* | 3
CCOC(=O)N1C(=O)C2(CCCCC2)N(c2ccccc2Cl)C1=S | 6 | -22 | 284* | 2 | -10 | -4
Cc1cccc(NC(=O)CCC(=O)NN=Cc2cc([N+](=O)[O-])ccc2O)c1 | . | . | . | 94* | 84* | .
O=C([O-])c1cc(-c2ccccc2)cc(-c2ccccc2)[n+]1CCc1ccc(Cl)cc1 | 13 | -5 | 1 | 88* | 100* | 6
COc1ccc(-c2noc(-c3ccccc3F)n2)cc1 | 10 | -93 | 6 | -2 | 13 | -4
COc1ccc2c(c1)C(=NO)c1cc(OC)ccc1-2 | 12 | -29 | 0 | -3 | 100* | -17
CCOC(=O)C1C2COc3ccc(Br)cc3C2N2C(=O)N(c3ccc(Br)cc3)C(=O)[C@]12C (stereo partly specified) | . | . | . | 0 | -9 | .
SMILES | CCHFV vOTU inh | PrP 5UTR inh | PfHsp40 yeast | Sa RN4220 lethal | Sa ugtP lethal | PrPC TRFRET
COc1cccc(CNc2ncnc3ccc(-c4c(C)noc4C)cc23)c1 | 10 | 5 | 33* | 17 | 18 | 16
O=C(Cn1nc(CNc2ccc(Cl)cc2)[n+]2c1CCCCC2)c1ccccc1 | 14 | -16 | 1 | -5 | -11 | 5
CCCCCNCc1ccc(Cl)cc1 | 6 | -42 | -1 | 7 | 5 | 2
FC(F)(F)c1ccc(Cl)c(NC(=S)NN=Cc2ccccc2C(F)(F)F)c1 | . | . | . | 6 | 86* | .
CCCCCCCCCn1c2c(c(=N)c3c1CCC3)CCCC2 | . | -14 | 6 | 100* | 100* | .
O=C(NCc1ccccc1)C1=CC(C2CC2)CC(OCCCCO)O1 (stereo unspecified) | . | . | . | 0 | -1 | .

Screening data: PubChem BioAssay, several laboratories
